According to PubChem BioAssay (Tox21):
Results filed as inconclusive are left out. Calls of active or inactive are those of the source. Unless noted, calls follow the shape of the dose curve; as a rule, active = well fitted curve in the direction sought with a large enough effect in the repeat runs; inconclusive = weak or mixed curves; inactive = no such curve, though single readings can be large; an effect the other way counts as inactive or inconclusive.

What was measured:
[1] = qHTS assay to identify aromatase inhibitors - cell viability counter screen (AID 743084);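 also: cells stimulated with testosterone during compound exposure; nearly all actives have a fitted effect of over 55% in size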; also: potency is read from the fitted curve at half-maximal effect
[2] = target: Aryl hydrocarbon receptor (Homo sapiens) (UniProt P35869); assay: qHTS assay to identify small molecule that activate the aryl hydrocarbon receptor (AhR) signaling pathway (AID 743085); also: nearly all actives have a fitted effect of over 15% in size; also: potency is read from the fitted curve at half-maximal effect;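 as to activation: HG2L7.5c1 human HepG2 liver cells with stably integrated DRE-driven firefly reporter; series mostly up to about 70 µM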
Sequence of Aryl hydrocarbon receptor (Homo sapiens) (P35869 whole entry, looked up): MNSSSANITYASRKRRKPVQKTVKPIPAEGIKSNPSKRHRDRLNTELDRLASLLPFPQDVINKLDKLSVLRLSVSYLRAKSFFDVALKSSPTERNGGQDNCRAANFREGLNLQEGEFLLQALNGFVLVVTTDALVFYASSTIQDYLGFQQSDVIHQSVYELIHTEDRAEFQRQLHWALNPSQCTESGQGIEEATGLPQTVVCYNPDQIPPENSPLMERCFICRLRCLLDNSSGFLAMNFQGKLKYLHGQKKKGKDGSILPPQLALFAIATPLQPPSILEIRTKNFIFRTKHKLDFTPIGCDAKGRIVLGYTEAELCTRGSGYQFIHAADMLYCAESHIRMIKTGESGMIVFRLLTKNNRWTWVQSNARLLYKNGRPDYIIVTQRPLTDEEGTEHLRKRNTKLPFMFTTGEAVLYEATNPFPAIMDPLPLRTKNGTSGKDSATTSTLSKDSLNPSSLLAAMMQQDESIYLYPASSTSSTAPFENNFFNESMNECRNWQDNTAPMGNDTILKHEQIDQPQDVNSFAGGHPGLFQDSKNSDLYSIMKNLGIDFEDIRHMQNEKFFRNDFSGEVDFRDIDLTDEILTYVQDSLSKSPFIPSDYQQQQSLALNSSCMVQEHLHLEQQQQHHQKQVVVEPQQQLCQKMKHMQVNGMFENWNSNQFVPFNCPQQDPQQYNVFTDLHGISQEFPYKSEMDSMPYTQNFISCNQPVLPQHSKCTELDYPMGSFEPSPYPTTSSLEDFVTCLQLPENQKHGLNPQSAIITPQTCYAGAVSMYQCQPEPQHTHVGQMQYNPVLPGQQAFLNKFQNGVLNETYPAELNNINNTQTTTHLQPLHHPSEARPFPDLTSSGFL
In short: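 Luminescence (ONE-Glo) from a dioxin-responsive-element luciferase reporter in HG2L7.5c1 HepG2 cells after 24 hr compound exposure at 37C; viability measured by CellTiter-Fluor fluorescence beforehand.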

[3] = qHTS assay for small molecule agonists of the antioxidant response element (ARE) signaling pathway (AID 743202; active = well fitted activation curve with a large enough effect in the signal ratio in the repeat runs, not every such curve was filed as active; the % refers to the signal ratio; also: potency is read from the fitted curve at half-maximal effect)
In short: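 Following a 16 h, 37 C exposure of reporter HepG2 cells (ARE-driven beta-lactamase, 2,000 cells/well) to compounds, FRET substrate was applied for 2 h at room temperature and fluorescence intensity recorded.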

[4] = qHTS assay for small molecule agonists of the antioxidant response element (ARE) signaling pathway - cell viability counter screen (AID 743203; calls by dose curve; also: nearly all actives have a fitted effect of over 55% in size; also: potency is read from the fitted curve at half-maximal effect)
In short: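 Measured in the same wells as the beta-lactamase ARE reporter, this read-out is CellTiter-Glo luminescence from HepG2 ARE-bla cells given compounds for 16 hrs.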

[5] = qHTS assay to identify small molecule agonists of the peroxisome proliferator-activated receptor delta (PPARd) signaling pathway - cell viability counter screen (AID 743211); also: nearly all actives have a fitted effect of over 55% in size; also: potency is read from the fitted curve at half-maximal effect
In short: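 Viability was measured as CellTiter-Glo luminescence (30 min, room temperature) in the same wells as the beta-lactamase readout. GeneBLAzer PPARd UAS-bla HEK293H cells received compound after 5 h plating and were incubated 17 h at 37 C.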

[6] = qHTS assay for small molecule activators of the heat shock response signaling pathway - cell viability counter screen (AID 743209); also: nearly all actives have a fitted effect of over 50% in size
In short: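 Same-well multiplex: after 2.5 h room-temperature incubation with LiveBLAzer B/G substrate and fluorescence reading, CellTiter-Glo reagent was added to HSE-bla HeLa cells that had received compound for 5 h at 37 C; luminescence read after 30 min.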

[7] = qHTS assay for small molecule activators of the heat shock response signaling pathway (AID 743210; active = well fitted activation curve with a large enough effect in the signal ratio in the repeat runs, with a control signal flat, not every such curve was filed as active; the % refers to the signal ratio; also: series mostly up to about 63 µM)
In short: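 Heat shock element–beta-lactamase HeLa reporter cells; qHTS with compounds for 5 h at 37 C; detection by FRET substrate fluorescence after 2.5 h at RT.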

[8] = target: Bile acid receptor (Homo sapiens) (UniProt Q96RI1); assay: qHTS assay to identify small molecule agonists of the farnesoid-X-receptor (FXR) signaling pathway (AID 743220; active = well fitted activation curve with a large enough effect in the signal ratio in the repeat runs, not every such curve was filed as active; the % refers to the signal ratio)
Sequence of Bile acid receptor (Homo sapiens) (Q96RI1 whole entry, looked up): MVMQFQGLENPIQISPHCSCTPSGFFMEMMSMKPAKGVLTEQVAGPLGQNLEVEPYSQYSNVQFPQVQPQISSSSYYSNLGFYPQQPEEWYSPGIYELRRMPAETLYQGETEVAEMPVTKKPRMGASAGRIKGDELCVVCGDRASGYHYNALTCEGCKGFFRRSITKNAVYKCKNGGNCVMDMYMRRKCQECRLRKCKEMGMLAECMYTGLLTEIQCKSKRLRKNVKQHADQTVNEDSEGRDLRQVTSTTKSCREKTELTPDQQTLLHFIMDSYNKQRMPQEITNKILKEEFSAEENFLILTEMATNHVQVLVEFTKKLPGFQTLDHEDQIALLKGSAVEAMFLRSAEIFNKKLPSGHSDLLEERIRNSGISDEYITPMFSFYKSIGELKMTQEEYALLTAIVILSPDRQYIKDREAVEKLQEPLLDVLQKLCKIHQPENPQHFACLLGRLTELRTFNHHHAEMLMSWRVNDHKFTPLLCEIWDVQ
In short: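 FXR-UAS-bla HEK 293T cells carrying a UAS-driven beta-lactamase reporter were plated for 5 h at 37C/5% CO2, then exposed to DMSO-dissolved Tox21 10K compounds for 16 h at 37C. A LiveBLAzer B/G FRET substrate was loaded for 2 h at room temperature before fluorescence reading.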

[9] = qHTS assay to identify small molecule antagonists of the farnesoid-X-receptor (FXR) signaling pathway - cell viability counter screen (AID 743221; active = well fitted cell-killing curve with a large enough effect in the repeat runs, not every such curve was filed as active; also: nearly all actives have a fitted effect of over 50% in size; also: potency is read from the fitted curve at half-maximal effect)
In short: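 Cytotoxicity counter screen run in the FXR-bla reporter wells: HEK 293T cells exposed to compound with 50 uM (final) chenodeoxycholic acid for 16 h, 37 C, then viability measured by CellTiter-Glo luminescence after 30 min, room temperature.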

[10] = qHTS assay to identify small molecule antagonists of the peroxisome proliferator-activated receptor gamma (PPARg) signaling pathway - cell viability counter screen (AID 743194); also: nearly all actives have a fitted effect of over 55% in size; also: potency is read from the fitted curve at half-maximal effect
In short: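 PPARg-UAS-bla HEK293H cells were plated, rested 5 h at 37 C, then treated with compounds plus rosiglitazone (50 nM final) for 17 h at 37 C; viability was then read by CellTiter-Glo luminescence after 30 min at room temperature.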

[11] = target: Peroxisome proliferator-activated receptor delta (Homo sapiens) (UniProt Q03181); assay: qHTS assay to identify small molecule agonists of the peroxisome proliferator-activated receptor delta (PPARd) signaling pathway (AID 743212; calls by dose curve; also: potency is read from the fitted curve at half-maximal effect)
Sequence of Peroxisome proliferator-activated receptor delta (Homo sapiens) (Q03181 whole entry, looked up): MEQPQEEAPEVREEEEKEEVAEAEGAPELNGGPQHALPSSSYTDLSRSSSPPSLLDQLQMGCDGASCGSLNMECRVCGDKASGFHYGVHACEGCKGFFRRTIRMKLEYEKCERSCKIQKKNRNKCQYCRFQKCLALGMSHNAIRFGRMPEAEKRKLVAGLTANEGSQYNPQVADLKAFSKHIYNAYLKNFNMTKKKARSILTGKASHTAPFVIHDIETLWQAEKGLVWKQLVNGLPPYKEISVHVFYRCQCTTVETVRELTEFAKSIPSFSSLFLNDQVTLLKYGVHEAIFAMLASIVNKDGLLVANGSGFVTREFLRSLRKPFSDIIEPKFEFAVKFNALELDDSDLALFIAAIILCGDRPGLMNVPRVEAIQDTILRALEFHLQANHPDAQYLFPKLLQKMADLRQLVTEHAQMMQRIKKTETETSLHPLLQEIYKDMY
In short: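 Beta-lactamase reporter read by fluorescence (LiveBLAzer B/G FRET, 2 h, room temperature). Test agents, in DMSO, incubated at 37 C with PPARd-bla HEK293H cells.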

[12] = qHTS assay to identify small molecule antagonists of the peroxisome proliferator-activated receptor delta (PPARd) signaling pathway - cell viability counter screen (AID 743213); also: nearly all actives have a fitted effect of over 50% in size; also: potency is read from the fitted curve at half-maximal effect
In short: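 HEK293H PPARd UAS-bla cells, 5 h pre-incubation, compound + L165041 300 nM final, 17 h 37 C; B/G FRET substrate 2 h RT; then CellTiter-Glo 30 min RT, luminescence.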

[13] = target: Peroxisome proliferator-activated receptor delta (Homo sapiens) (UniProt Q03181); assay: qHTS assay to identify small molecule antagonists of the peroxisome proliferator-activated receptor delta (PPARd) signaling pathway (AID 743215; active = well fitted inhibition curve with a large enough effect in the signal ratio in the repeat runs, not every such curve was filed as active; the % refers to the signal ratio;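 also: cells stimulated with agonist L165041 at 300 nM final during compound exposure; series mostly up to about 62 µM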)
In short: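 Fluorescence from cleaved LiveBLAzer B/G FRET substrate (2 h, room temperature) reports PPARd-driven beta-lactamase in HEK293H UAS-bla cells. Cells had been treated 17 h at 37 C with compound plus 300 nM final L165041.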

[14] = qHTS assay to identify small molecule agonists of the farnesoid-X-receptor (FXR) signaling pathway - cell viability counter screen (AID 743218); also: nearly all actives have a fitted effect of over 45% in size; also: potency is read from the fitted curve at half-maximal effect
In short: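 Readout: CellTiter-Glo luminescence, 30 min RT, multiplexed after the FXR-bla FRET reading. HEK 293T FXR-UAS-bla cells received compound 5 h post-plating and were incubated 16 h at 37 C.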

[15] = qHTS assay to identify small molecule that activate the aryl hydrocarbon receptor (AhR) signaling pathway - cell viability counter screen (AID 743086); also: nearly all actives have a fitted effect of over 45% in size; also: potency is read from the fitted curve at half-maximal effect;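 as to viability change, negative = cytotoxic: HepG2 liver cells carrying the AhR DRE luciferase reporter; series mostly up to about 70 µM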
In short: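 HepG2-AhR-luc (HG2L7.5c1) cells, 4000/well, were preincubated 5 h at 37C, exposed to compound in qHTS format for 24 hr at 37C, then given CellTiter-Fluor for 30 min; viability was read as fluorescence in the reporter wells.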

[16] = target: Vitamin D3 receptor (Homo sapiens) (UniProt P11473); assay: qHTS assay to identify small molecule antagonists of the vitamin D receptor (VDR) signaling pathway (AID 743223; active = well fitted inhibition curve with a large enough effect in the signal ratio in the repeat runs, not every such curve was filed as active; the % refers to the signal ratio)
Sequence of Vitamin D3 receptor (Homo sapiens) (P11473 whole entry, looked up): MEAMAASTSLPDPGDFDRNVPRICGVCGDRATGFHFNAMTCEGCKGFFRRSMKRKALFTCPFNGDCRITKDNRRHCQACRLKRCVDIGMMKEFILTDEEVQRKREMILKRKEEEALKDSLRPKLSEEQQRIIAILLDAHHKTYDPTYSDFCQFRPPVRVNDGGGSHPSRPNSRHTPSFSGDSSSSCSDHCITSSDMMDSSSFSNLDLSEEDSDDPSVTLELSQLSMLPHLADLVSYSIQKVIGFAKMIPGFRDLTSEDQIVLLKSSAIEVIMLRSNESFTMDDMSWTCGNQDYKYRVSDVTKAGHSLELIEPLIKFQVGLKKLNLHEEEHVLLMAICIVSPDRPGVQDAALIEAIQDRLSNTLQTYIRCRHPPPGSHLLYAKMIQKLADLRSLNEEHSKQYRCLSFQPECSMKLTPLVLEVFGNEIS
In short: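 Antagonist mode: compound added to VDR-bla cells alongside agonist 1alpha,25-dihydroxyvitamin D3 (3 nM final), incubation 16 h at 37C. Read-out is LiveBLAzer FRET fluorescence, 2 h at room temperature.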

[17] = target: Peroxisome proliferator-activated receptor gamma (Homo sapiens) (UniProt P37231); assay: qHTS assay to identify small molecule agonists of the peroxisome proliferator-activated receptor gamma (PPARg) signaling pathway (AID 743094; active = well fitted activation curve with a large enough effect in the signal ratio in the repeat runs, not every such curve was filed as active; the % refers to the signal ratio; also: potency is read from the fitted curve at half-maximal effect)
Sequence of Peroxisome proliferator-activated receptor gamma (Homo sapiens) (P37231 whole entry, looked up): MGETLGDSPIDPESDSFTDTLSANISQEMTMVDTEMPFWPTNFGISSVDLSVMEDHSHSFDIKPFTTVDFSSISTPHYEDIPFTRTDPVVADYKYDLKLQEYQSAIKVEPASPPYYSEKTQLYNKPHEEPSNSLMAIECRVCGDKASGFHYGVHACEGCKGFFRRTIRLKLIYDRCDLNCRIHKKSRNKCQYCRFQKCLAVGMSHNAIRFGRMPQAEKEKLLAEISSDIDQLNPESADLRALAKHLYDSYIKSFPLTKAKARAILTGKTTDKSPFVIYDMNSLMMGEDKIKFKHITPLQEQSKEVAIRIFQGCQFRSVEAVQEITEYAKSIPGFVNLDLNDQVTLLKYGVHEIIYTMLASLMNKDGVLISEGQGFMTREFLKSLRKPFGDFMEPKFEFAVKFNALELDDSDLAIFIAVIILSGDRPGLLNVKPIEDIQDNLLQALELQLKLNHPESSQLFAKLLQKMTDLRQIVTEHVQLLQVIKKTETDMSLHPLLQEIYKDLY
In short: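 Cell-based bla reporter, HEK293H background, PPARg-driven UAS. Pre-incubation 5 h, 37C, 5% CO2. Compound 17 h, 37C. Substrate 1 h RT; fluorescence.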

[18] = target: Bile acid receptor (Homo sapiens) (UniProt Q96RI1); assay: qHTS assay to identify small molecule antagonists of the farnesoid-X-receptor (FXR) signaling pathway (AID 743217; active = well fitted inhibition curve with a large enough effect in the signal ratio in the repeat runs, not every such curve was filed as active; the % refers to the signal ratio)
In short: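 FRET fluorescence after 2 h room-temperature LiveBLAzer loading gives the readout. Prior step: FXR-bla HEK 293T cells, seeded and incubated 5 h, received test compounds plus 50 uM final CDCA for 16 h at 37 °C.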

[19] = target: Vitamin D3 receptor (Homo sapiens) (UniProt P11473); assay: qHTS assay to identify small molecule agonists of the vitamin D receptor (VDR) signaling pathway (AID 743222; calls by dose curve; also: potency is read from the fitted curve at half-maximal effect)
In short: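 Following 4 h attachment at 37C, VDR-bla cells (2,000 per well) received DMSO-dissolved compounds or controls. After 16 h incubation, LiveBLAzer B/G FRET substrate was added and fluorescence read 2 h later at room temperature.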

[20] = target: Peroxisome proliferator-activated receptor gamma (Homo sapiens) (UniProt P37231); assay: qHTS assay to identify small molecule antagonists of the peroxisome proliferator-activated receptor gamma (PPARg) signaling pathway (AID 743191; calls by dose curve; also: nearly all actives have a fitted effect of over 30% in size; also: potency is read from the fitted curve at half-maximal effect; as to ratio activity, negative = inhibition: series mostly up to about 63 µM)
In short: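 GeneBLAzer PPARg UAS-bla HEK293H cells carrying a UAS-driven beta-lactamase reporter were plated at 3000 cells/well, preincubated 5 h at 37C, then given compound for 17 h at 37C; LiveBLAzer B/G FRET substrate was read after 1 h at room temperature.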
% is scaled to controls: 0 for no effect and ±100 for the full control effect.

C=CC(=O)OCCOCCOC(=O)C=C
inactive: Potency [2] | Potency [4]
active: Potency [1] 13.7 µM | Potency [3] 30.8 µM | Potency [5] 49.2 µM

O=C(O)C1(C(=O)Nc2ccc(Cl)cc2Cl)CC1
inactive: Potency [1] | Potency [4] | Potency [6] | Potency [7] | Potency [8] | Potency [9]

CC(C)CC(=O)C1C(=O)c2ccccc2C1=O
inactive: Potency [1] | Potency [10] | Potency [4] | Potency [6] | Potency [7] | Potency [11] | Potency [12] | Potency [13] | Potency [14] | Potency [8] | Potency [9]

O=C(O)c1ccc(-n2nc(-c3ccccc3O)nc2-c2ccccc2O)cc1
inactive: Potency [2] | Potency [15] | Potency [4] | Potency [6] | Potency [5] | Potency [11] | Potency [12] | Potency [9] | outcome [16]

CN(C)CCCN1c2ccccc2Sc2ccccc21
inactive: Potency [2] | Potency [17] | Potency [6] | Potency [7] | Potency [11] | Potency [18] | Potency [8] | Potency [19]
active: Potency [14] 13.3 µM

COC(=O)C1=C(C)NC(COC(N)=O)=C(C(=O)OC(C)C)C1c1cccc(Cl)c1Cl (stereo unspecified)
active: Potency [17] 21.3 µM | Potency [19] 29.8 µM
inactive: Potency [2] | Potency [4] | Potency [6] | Potency [12] | Potency [14] | Potency [9]

CN1CCC(=C2c3ccccc3Sc3ccccc32)CC1
inactive: Potency [2] | Potency [17] | Potency [20] | Potency [3] | Potency [6] | Potency [7] | Potency [11] | Potency [13] | Potency [18] | Potency [8] | Potency [19] | outcome [16]
active: Potency [15] 29.8 µM | Potency [5] 26.6 µM

Brc1c2ccccc2cc2ccccc12
inactive: Potency [1] | Potency [15] | Potency [10] | Potency [6] | Potency [5] | Potency [12] | Potency [14] | Potency [9] | outcome [16]
active: Potency [17] 49.5 µM

O=S(c1cc(Cl)cc(Cl)c1O)c1cc(Cl)cc(Cl)c1O
active: Potency [10] 26.6 µM | Potency [4] 11.9 µM | Potency [5] 23.7 µM
inactive: Potency [2]

Cc1nn(C)c(Oc2ccccc2)c1/C=N/OCc1ccc(C(=O)OC(C)(C)C)cc1
inactive: Potency [2] | Potency [15] | Potency [17] | Potency [10] | Potency [6] | Potency [7] | Potency [14] | Potency [8] | Potency [9] | Potency [19]

CCO[C@H](Cc1ccc(OCCc2ccc(OS(C)(=O)=O)cc2)cc1)C(=O)O
active: Potency [17] 0.12 µM | Potency [11] 11.9 µM
inactive: Potency [1] | Potency [10] | Potency [4] | Potency [7] | Potency [5] | Potency [12] | Potency [14] | Potency [9]

C=CCOC(=O)CCC1CCCCC1
inactive: Potency [2] | Potency [15] | Potency [17] | Potency [20] | Potency [10] | Potency [4] | Potency [6] | Potency [11] | Potency [12] | Potency [13] | Potency [18] | Potency [14] | Potency [8] | Potency [9] | Potency [19] | outcome [16]

COc1ccc(C(=O)Nc2nc3ccccc3c(NCc3ccccc3)c2C#N)cc1
inactive: Potency [10] | Potency [4] | Potency [6] | Potency [7] | Potency [5] | Potency [12] | Potency [14] | Potency [8] | Potency [9]
active: Potency [2] 7.7 µM | Potency [20] 1.74 µM

O=C(Cl)c1cc(C(=O)Cl)cc(C(=O)Cl)c1
inactive: Potency [2] | Potency [15] | Potency [17] | Potency [20] | Potency [10] | Potency [6] | Potency [5] | Potency [11] | Potency [12] | Potency [13] | Potency [18] | Potency [14] | Potency [8] | Potency [9]

Cc1cccc(C)c1OCC(=O)N[C@@H](Cc1ccccc1)[C@@H](O)C[C@H](Cc1ccccc1)NC(=O)[C@H](C(C)C)N1CCCNC1=O
inactive: Potency [2] | Potency [4] | Potency [6] | Potency [12] | Potency [19]
active: Potency [15] 23.7 µM | Potency [3] 29.8 µM | Potency [9] 23.7 µM

CCCOC(C(=O)OC1CCN(C)CC1)(c1ccccc1)c1ccccc1
inactive: Potency [2] | Potency [17] | Potency [20] | Potency [10] | Potency [4] | Potency [6] | Potency [7] | Potency [5] | Potency [11] | Potency [18] | Potency [19]
active: Potency [15] 29.8 µM

O=C1CCCCCCCCCCCC(=O)OCCO1
inactive: Potency [2] | Potency [15] | Potency [17] | Potency [10] | Potency [4] | Potency [6] | Potency [7] | Potency [5] | Potency [11] | Potency [12] | Potency [9] | Potency [19]

C[Si](C)(CCCN)O[Si](C)(C)CCCN
inactive: Potency [1] | Potency [15] | Potency [17] | Potency [10] | Potency [4] | Potency [6] | Potency [7] | Potency [5] | Potency [11] | Potency [12] | Potency [13] | Potency [9]

Nc1cc(C(=O)O)c(O)c(S(=O)(=O)O)c1
inactive: Potency [2] | Potency [15] | Potency [17] | Potency [10] | Potency [4] | Potency [6] | Potency [7] | Potency [12] | Potency [14] | Potency [9] | Potency [19]

CCCCCCCCCCCCCCCCCCOS(=O)(=O)O
active: Potency [4] 61.1 µM | Potency [5] 49 µM | Potency [12] 54.9 µM | Potency [14] 34.7 µM
inactive: Potency [2] | Potency [15]

Brc1c2ccccc2c(Br)c2ccccc12
active: Potency [17] 1.98 µM | Potency [11] 1.98 µM
inactive: activity change, negative = cytotoxicity [1] 12.2% [at 8.47 µM] | viability change, negative = cytotoxic [15] -2.96% [at 8.47 µM] | activity change, negative = cytotoxicity [10] 7.41% [at 5.95 µM] | viability change, negative = cytotoxic [4] 3.8% [at 8.36 µM] | activity change, negative = cytotoxicity [6] 2.9% [at 5.95 µM] | activity change, negative = cytotoxicity [5] 11.2% [at 5.95 µM] | viability change, negative = cytotoxic [12] -15% [at 6.26 µM] | ratio activity, negative = inhibition [13] -10.9% [at 6.26 µM] | activity change, negative = inhibition [18] 14.8% [at 5.95 µM] | activity change, negative = cytotoxicity [9] -3.74% [at 5.95 µM]

COc1ccc(C(=O)c2ccc(OC)cc2O)c(O)c1
inactive: Potency [1] | Potency [15] | Potency [17] | Potency [4] | Potency [6] | Potency [7] | Potency [5] | Potency [11] | Potency [14] | Potency [9] | Potency [19]
